Inconclusive results are not listed. Activity calls are given as the source filed them. Calls come from the whole dose curve; as a rule, active = well fitted cell-killing curve with a large enough effect; inconclusive = small, poorly fitted or top-dose-only effect, or effect the other way; inactive = no such curve, though single readings can be large or run the other way.
Potency is the fitted concentration of half-maximal effect.

This assay in a line: Quantitative High-Throughput drug screen in 47 multiple myeloma cell lines against the NCATS MIPE library collection: ARP1_JJKsccF8 cell viability assay (AID 1918928; note: nearly all actives have a fitted effect of over 40% in size). The conditions noted are these: ARP1 myeloma cells viability, CellTiter-Glo ATP, 48 h; series mostly up to 45.8 µM. The method, boiled down: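 Cell viability inhibition in this qHTS is measured via ATP content (CellTiter-Glo) after 48 h drug exposure at 37 °C. Wells hold 500 cells; DMSO-treated wells define 100% and medium-only wells 0%.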
For orientation: Cellular ATP, detected with luciferase, serves as a proxy for viable cell number.
Consider `O=C(CCCCCCC(=O)Nc1ccccc1)NO`, for which the Potency is 0.833 µM (active).

For `CC(C)(C(=O)NCC(F)(F)C(F)(F)F)C(=O)N[C@@H]1C(=O)Nc2ccccc2-c2ccccc21`, the Potency result was “inactive”.

`O=C(Nc1ccccc1-c1cn2c(CN3CCNCC3)csc2n1)c1cnc2ccccc2n1`: the Potency is 23.5 µM (active).

For the compound `COc1cc(Nc2ncc(F)c(Nc3ccc4c(n3)NC(=O)C(C)(C)O4)n2)cc(OC)c1OC`, the Potency was 5.9 µM (active).

Source of the values: PubChem BioAssay (NCATS).
